Experimental data taken from ChEMBL document CHEMBL3988442, “University of Dundee, Small-Polar-MMV Screening Library” (2021).
Screen size: about 48,000 compounds; about 13,000 (27%) showed an effect of 50% or more. The list shows a part of the results.

These compounds were tested on Wolbachia pipientis (assay: Anti-Wolbachia Cell-Based Screen). Conditions: 5 µM.
Type: functional
Parameters: scale not given: in the data most compounds retested in dose-response had high values

Row | SMILES | Percent Effect
1 | Fc1ccc2[nH]c(C3CCCN3CCc3ccccn3)nc2c1 (stereo not drawn) | 17.03%
2 | COCc1nc(Cn2c(C)cc(C(F)(F)F)cc2=O)no1 | 116.4%
3 | CCC(C)C(=O)NCc1cccc(N2CCCCC2=O)c1 (stereo not drawn) | -5.78%
4 | Cc1nc(CC(=O)N2CCC(Nc3cccnn3)CC2)cs1 | 10.36%
5 | CC(Cn1cccn1)NC(=O)NCCCN1CCCCCC1=O (stereo not drawn) | -6.235%
6 | CC1c2ncc(COCC3CCOCC3)n2CCN1Cc1cccnc1.O=C(O)C(F)(F)F.O=C(O)C(F)(F)F (stereo not drawn) | -7.39%
7 | NC(=O)CCn1cc(CNCCCc2ccccc2O)c2ccccc21 | 15.24%
8 | Cc1cccc(CN2C[C@@H](F)[C@@H](OCc3nc4ccccc4[nH]3)C2)n1 | -1.113%
9 | Cc1ncsc1CN1CC[C@H]2OCC[C@@]2(C(=O)NC2CC2)C1.O=C(O)C(F)(F)F | 0.183%
10 | CCC(NC(=O)c1ccc2[nH]ccc2c1)C(=O)N1CCOCC1 (stereo not drawn) | 6.827%
11 | Cc1cc(C(=O)N2CCC3(CC2)COCCN(c2cccnc2)C3)[nH]n1.O=C(O)C(F)(F)F | -3.174%
12 | O=C([C@@H]1C[C@@H]2CCN(Cc3ccco3)C[C@H]2O1)N1CCCO1 | -6.348%
13 | CCOCc1ccc(CNc2cncc(-n3cccn3)n2)cc1 | 106.2%
14 | CN(Cc1ccc(Cl)s1)C(=O)NCCC(=O)N1CCCCCC1 | -2.265%
15 | CN(C)S(=O)(=O)N1C[C@H](Oc2cccnc2)[C@H]2OCCC[C@H]21.O=C(O)C(F)(F)F | 21.05%
16 | O=C(O)C(F)(F)F.O=C(c1ccncc1)N1CCOC2(COCCN(c3cncnc3)C2)C1 (stereo not drawn) | -8.943%
17 | CC(CS(C)(=O)=O)N(C(=O)Nc1ccc(F)cc1F)C1CC1 (stereo not drawn) | 2.637%
18 | Cc1sc2nc(CCN)nc(N3CCC(N4CCCC4)CC3)c2c1C | -8.408%
19 | CC(c1ccc(F)cc1)n1ccnc1-c1cc2n(n1)CCCNC2 (stereo not drawn) | -9.513%
20 | CC(C)N1CCC(CN2CCn3nc(CNC(=O)N(C)C)cc3C2)CC1 | 6.322%
21 | Cc1cccc(NC(=O)CN(C)C(=O)c2ccc(-n3cccc3)nc2)n1 | 6.082%
22 | Cc1cccc(C(=O)N2CCN(S(C)(=O)=O)[C@@H](C)C2)c1C | -0.07044%
23 | Cn1ccnc1CN1CCN(CC(O)c2ccc(F)cc2)CC1 (stereo not drawn) | 154.5%
24 | NC(=O)N1CCCN(C2CCCCc3ccccc32)CC1 (stereo not drawn) | -4.011%
25 | CC(NC(=O)NCc1cccc(CN2CCCC2)c1)c1nccs1 (stereo not drawn) | -2.261%

Row | SMILES | Percent Effect
26 | Cn1nc(CN2CCOCC2)c2c1CN(C(=O)c1ccc[nH]1)C2 | -8.763%
27 | COc1cccc2cc(CNCc3ccnc(N4CCOCC4)c3)oc12 | -10.04%
28 | Cn1cc(C(=O)NCCC(=O)N2CCCCC2)c(-c2cccnc2)n1 | -19.31%
29 | CCN(CC)Cc1nnc2sc(-c3cc(C(C)C)[nH]n3)nn12 | 118.1%
30 | CN(C)CCn1ccc2cc(NC(=O)NCc3ncnn3C)ccc21 | 9.223%
31 | CCc1nc(CN(C)C2CCN(CCn3cccn3)C2)no1 (stereo not drawn) | 113.6%
32 | CC(C)N1CCC(NC(=O)NC2CCOc3ccc(Br)cc32)CC1 (stereo not drawn) | 4.745%
33 | COc1cc(OC)cc(C(=O)NCC(c2cccn2C)N2CCCC2)c1 (stereo not drawn) | 93.86%
34 | O=S(=O)(c1cc(F)ccc1F)N1CCCC1c1ccco1 (stereo not drawn) | 90.48%
35 | CC(=O)c1ccc(C(=O)N2C[C@@H]3CC[C@H](C2)N(CC2CCC2)C3)s1 | -8.325%
36 | CCC1=NN2C(=N)/C(=C\c3cccn3-c3cccc(Cl)c3)C(=O)N=C2S1 | 116.1%
37 | COc1cc(C(=O)N2CCC(Nc3cccnc3)CC2)ccc1C | 66.95%
38 | CC(C)Cc1noc(CN2CCN(C(=O)c3ccccc3F)CC2)n1 | 100.3%
39 | Cn1cc(C(=O)NCC2CCN(C(=O)NC3CCCCC3)CC2)cn1 | 90.75%
40 | COCCn1cnnc1CN(C)c1nc(N)nc2c1CCCC2 | 15.13%
41 | Cn1ccnc1CN1CCCCC1c1nc(-c2ccccc2)no1 (stereo not drawn) | 18.03%
42 | O=C([C@@H]1CCCO1)N1CCC(Cn2cc(-c3ccsc3)nn2)CC1 | -13.58%
43 | COc1ccccc1-c1cc(NC(=O)CCS(=O)(=O)C2CCCC2)[nH]n1 | 7.035%
44 | COc1c(C2CCCN2C(=O)c2sc(C)nc2C)c(C)nn1C (stereo not drawn) | 94.35%
45 | CN(Cc1cscn1)Cc1cc2c(cc1Br)OCO2 | 7.123%
46 | Cc1nc(CNC(=O)N2CCCC(c3ncc[nH]3)C2)sc1C (stereo not drawn) | -13.73%
47 | CCOCc1nnc2n1CCN(Cc1c(C)noc1C)CC2.O=C(O)C(F)(F)F | -27.85%
48 | Cc1cccc(N2CC3(CCN(Cc4nccn4C)C3)CC2=O)c1.O=C(O)C(F)(F)F (stereo not drawn) | 3.528%
49 | Cc1cnc(NC2CCc3c(ccc(=O)n3C)C2)nc1 (stereo not drawn) | 9.132%
50 | CCC(C)(C)NC(=O)C[S+]([O-])Cc1csc(C2CCCC2)n1 (stereo not drawn) | -6.862%

Row | SMILES | Percent Effect
51 | c1ccc2c(Cc3nnc([C@H]4CCN(C5CCOCC5)C4)o3)c[nH]c2c1 | 1.602%
52 | O=C(O)C(F)(F)F.O=C(O)C(F)(F)F.c1cc(CN2CCC3(CCOCC3COCC3CC3)CC2)ccn1 (stereo not drawn) | -8.349%
53 | CC(C)(Oc1ccc2c(c1)CCCC2=O)C(=O)NCc1ccco1 | -1.632%
54 | CCn1ccnc1CNc1nccc(-c2cn(C)nc2C)n1 | -3.456%
55 | CCn1cc(CN2CCc3nc(N4CCOCC4)nc(O)c3CC2)cn1 | -4.464%
56 | CC(NCc1cccn1C)c1noc(-c2ccc(Cl)cc2)n1 (stereo not drawn) | -2.056%
57 | CN1[C@@H](c2ccccc2)[C@@H](C(=O)NCC2CCOCC2)C[C@@]1(C)C(=O)O | -0.5583%
58 | c1nc2n(n1)CC(NCc1nc(-c3ccsc3)no1)CC2 (stereo not drawn) | -6.7%
59 | Cc1nc(CN2CCc3cncnc3C2)oc1C | -4.156%
60 | CNS(=O)(=O)c1ccc(CCC(=O)NCc2cccc(OC)c2)cc1 | 110.9%
61 | Cc1cnn(CC2CCCN2Cc2cc(=O)n3cc(C)ccc3n2)c1 (stereo not drawn) | 11.19%
62 | CCOCC1CN(Cc2ccoc2)Cc2nn(CC3CC3)cc21.O=C(O)C(F)(F)F (stereo not drawn) | -8.348%
63 | O=C1CN(C(=O)c2cc(Cl)ccc2F)c2ccccc2N1 | 1.511%
64 | Cc1nc(S(=O)(=O)NCCC(=O)NCc2ccsc2)cn1C | -10.44%
65 | Cc1cnn(C2CCCN(C(=O)CCCNc3ncccn3)C2)c1 (stereo not drawn) | 0.4653%
66 | CN(C)C(=O)CNC(=O)c1ccc2ccc(N(C)CC3CC3)n2c1 | 99.28%
67 | CC(C)(C(=O)NCc1ccc(C#N)cc1)n1cc(Br)cn1 | 9.719%
68 | Cc1nc(-c2nnc(SCC(=O)O)n2C(C)c2ccccc2)co1 (stereo not drawn) | -6.545%
69 | Cn1ccnc1COc1ccc(CSc2nncn2C2CC2)cc1 | -10.32%
70 | CCC(NC(=O)Nc1cc(F)c(OC)c(F)c1)c1noc(C)n1 (stereo not drawn) | -7.836%
71 | Fc1cnc(N2CCn3c(CN4CCCC4)nnc3C2)nc1.O=C(O)C(F)(F)F | -4.314%
72 | CNC(=O)c1ccc(CN(C)C(=O)Nc2nnc(C(C)C)s2)cc1 | 109.8%
73 | O=C(NCCc1cccs1)[C@]12COC[C@H]1CN(Cc1ccccn1)C2.O=C(O)C(F)(F)F.O=C(O)C(F)(F)F | -75.28%
74 | CCCn1ncc(CN2CCCCC2CCCOC)c1C (stereo not drawn) | -0.2831%
75 | COCC1CN(C(=O)Nc2cc(-n3cccc3)ccc2F)CCO1 (stereo not drawn) | 0.4358%

Row | SMILES | Percent Effect
76 | COc1ccncc1NC(=O)C1(c2ccc(F)cc2)CCC1 | -2.782%
77 | O=C(C1CCCN(CCc2ccc3c(c2)CCO3)C1)N1CCCC1 (stereo not drawn) | 96.85%
78 | Cn1nc(CNC(=O)c2ccc3nsnc3c2)c2c1CCOC2 | 120.7%
79 | CCN1CCCC(CN(C)c2nccc(-c3ccc(C)nc3C)n2)C1 (stereo not drawn) | 89.59%
80 | CC(C)c1nc(S(=O)(=O)Nc2ccnn2C2CCCC2)c[nH]1 | -16.48%
81 | Cc1noc(C)c1C(=O)N1CCC(c2[nH]ncc2S(C)(=O)=O)C1 (stereo not drawn) | 95.01%
82 | O=C(Nc1ccc(CCN2CCC(O)CC2)cc1)Nc1cccnc1 | -10.88%
83 | CSCCN(C)C(=O)C1(c2ccc(F)cc2F)CCOCC1 | -17.49%
84 | COc1ccc(CC(=O)N2CC[C@@H](OC)[C@@H]2Cc2cccnc2)cc1.O=C(O)C(F)(F)F | 135%
85 | CC1(C)CN(CC(O)C(C)(C)C)C(=O)CN(C(=O)c2ccccc2)C1 (stereo not drawn) | 117.8%
86 | CC(=O)N1CCCC1c1ccc(-c2c(C)noc2C)cn1 (stereo not drawn) | -2.111%
87 | Cc1cc(N2CCC3(CCCN(C4CCOCC4)C3=O)C2)ccn1 (stereo not drawn) | 118.2%
88 | O=C(O)C(F)(F)F.O=C(c1ccsc1)N1CCO[C@@H]2CN(Cc3ccccn3)CC[C@@H]2C1 | 3.038%
89 | COc1cc(CNCc2c(C)nn(C)c2N(C)C)ccn1 | -5.351%
90 | CC(C)=CCN1C[C@H]2CC[C@@H]1CN(C(=O)c1ccc3c(c1)OCO3)C2 | 36%
91 | COCCn1/c(=N\C(=O)CN(C)S(C)(=O)=O)sc2cc(C)ccc21 | -2.711%
92 | CCC(C)N(Cc1ccc(C)cc1)Cc1c[nH]c(C)n1 (stereo not drawn) | 14.09%
93 | Cc1ccccc1C(=O)N1C[C@@H](O)[C@H](N2CCOCC2)C1 | 137.5%
94 | Cc1nc(C#N)c(N2CCC(c3nc(-c4ccc(F)cc4)no3)CC2)o1 | 10.17%
95 | CC(C)CS(=O)(=O)CC(=O)NC(C)c1nnc2n1CCC2 (stereo not drawn) | 85.29%
96 | COc1ccc(-c2cnc(N)nc2C2CCCNC2)cc1.Cl (stereo not drawn) | 80.9%
97 | Cc1n[nH]cc1CNc1ccc2c(c1)CN(C(=O)OC(C)(C)C)CC2 | -19.63%
98 | Cc1cc(C)n(CCCNC(=O)C(C)NC(=O)CC2CCCCC2)n1 (stereo not drawn) | 122.8%
